Source: the supplement of paper PMC10338343
± gives the standard deviation.

The sequences below were run on EfPiwi piRISC loaded with L1MC piRNA (26 nt) (assay: pre-steady-state target cleavage rate (min^-1); auxiliary factor: 500 nM Ephydatia muelleri Gtsf1; guide: L1MC piRNA 5'p-UAACUAAAUACUAUGCAAGCUGUAGG; MIWI and MILI are mouse PIWI proteins and EfPiwi is from a freshwater sponge; tags in brackets are library labels; higher = faster piRNA-guided slicing of the target).
In short: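 Cleave-'n-Seq: a transcribed, DNA-blocked target RNA library (0.1 nM) was mixed with 1 nM active affinity-purified piRISC carrying one synthetic guide, with or without 500 nM GTSF1 partner protein, in HEPES–potassium acetate buffer at 33 °C for 0–8 or 0–960 min. Uncleaved targets were sequenced and normalised to depth and to weakly complementary targets. Three trials were pooled, and k3 was capped at 0.0001 min^-1. The pre-steady-state cleavage rate came from a burst-and-steady-state fit.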

Sequence	pre-steady-state target cleavage rate
UCCUGGAUGAGCUUACAUAGUAUUUAGUUA	0.00581 ± 0.0024
UCCUGCUACAGCUUGCAUAGUUAUUAGAAA	0.00309 ± 0.0025
UCCUGCUACAGCUUGCAUAGUAUAAUGUAA	0.00248 ± 0.002
UCCUGGAUCAGCUUGCAUAGUAUUUAUGUUA	0.0559 ± 0.02
UCCUCCUACAGCUUGCAUUGUAUUUAGUUA	0.0211 ± 0.0059
UCCUGGAUGUGCUUGCAUUCAUAAAUCAAA [g13:g20:cont:t1A]	< 0.0001
UCCUCCUACAGCUUGCAUAGUAUAAUGUAA	0.00413 ± 0.0027
UCCUGGUACAGGAUGCAUAGUAUUUAGUUA	0.00598 ± 0.003
UCCUCCUAAGCUUGCAUAGUAUUUAGUUA	0.0155 ± 0.0059
UCCUGGUACAGCUUGCAUAUUAUUUAGUUA	0.00464 ± 0.0037
UCCUGGAUCUGCUAGCAUAGUAUUUAGUUA	0.0121 ± 0.0038
UCCUCCUACAGCUUGCAUAGUAUUAUGUUA	0.0049 ± 0.0026
UCCUGGAUGUCGAACGUUACAAUUUAGUUA	< 0.0001
UCCUGGAUGUCGAACGUAUGUAUUUUGUUA	< 0.0001
UCCUCCUACAGCUUGGAUAGUAUUUUCAAA	0.00297 ± 0.0022
UCCUGGUCAGCUUGCAUAGUAUUUAGUUA	0.14 ± 0.027
UCCUGGAUGUCGAAGCUUAGUAUUUACUUA	< 0.0001
UCCUGCUACAGCUUGCAUAGUAUGUAGUUA	0.00311 ± 0.0014
UCCUGGAUGAGCUUGCGAUAGUAUUUAGUUA	0.00307 ± 0.0022
UCCUCCUACUGCUUGCAUAGUAUUAAGUUA	0.00682 ± 0.0034

Sequence	pre-steady-state target cleavage rate
UCCUCCAACAGCAUGCAUAGUAUUUAGUUA	0.0161 ± 0.0047
UCCUGCUACAGCUUGGAUAGUAAUUAGUUA	0.00773 ± 0.0024
UCCUGGAACAGCUUGCAUAGUAUUAAGAAA	0.00313 ± 0.0019
UCCUCCUACAGCUUGGAUAGUAUUAAGUUA	0.00905 ± 0.0043
UCCUGCUACAGCUUGCAUAGUAAAUAGUAA	0.00351 ± 0.0022
UCCUGGAUGUCGAACCAGAGUAUUUAGUUA	< 0.0001
UCCUCCUACAGCUUCCAUAGUAUUUACAAA	0.00265 ± 0.0026
UCCUGGAUGUCGAACCAAAGUAUUUAGUUA	< 0.0001
UCCUGGAUGUCGAACCAUAGUCUUUAGUUA	< 0.0001
UCCUGGAUGUCGUUGCAAACUAUUUAGUUA	< 0.0001
UCCUGGAUCAGCUUGCAUAGUAUUUACGUUA	0.0133 ± 0.0044
UCCUGCUACAGCUUGGAUAGUAUUUUCAAA	0.00307 ± 0.0018
UCCUCCAACAGCUUGCAUAGUAUUUUCAAA	0.00396 ± 0.0027
UCCUGGUACAGCUUCCAUAGUAUUUAGAUA	0.00221 ± 0.0016
UCCUGCUACUCGUUGCAUAGUAUUUAGUUA	0.00936 ± 0.0038
UCCUCCUACAGCUUGCAUAGUAUUUUCUUA	0.00493 ± 0.003
UCCUGGAUGUCCUUGCAUAGUAUCUAGUUA	0.00775 ± 0.0043
UCCUGGUACAGCUUGCAAAGUAUUUAGAAA	0.00656 ± 0.0038
UCCUGGAUCACCUAGCAUAGUAUUUAGUUA	0.00614 ± 0.004
UCCUGGUACAGCUUGCAAUAGUAUUUAGUUA	0.00587 ± 0.0028
